Reference: PubChem BioAssay (NCI)
Where “and” joins values, the source holds several entries; their conditions need not be identical. Identical values can stand only once. About 79,000 compounds went through this panel and 15% of them were active in at least one assay; those are over-represented in the sample as a whole. Calls of active or inactive are those of the source. Rule as the data show it: active = growth inhibition above about 70%; inactive = the rest.

Assays:
[1] = NCI Yeast Anticancer Drug Screen. Data for the rad52 strain (AID 147);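 also: 0% = growth of vehicle-treated control cultures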; settings: S. cerevisiae rad52 mutant growth inhibition, active compounds read high
Summary of the method: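 Growth of repair-deficient yeast cells was compared between compound-treated and vehicle-treated cultures to give percent inhibition.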

[2] = NCI Yeast Anticancer Drug Screen. Data for the wt1 strain (AID 149);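 also: 0% = growth of vehicle-treated wt1 cultures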; settings: S. cerevisiae wt1 strain (SPY 50644) growth inhibition, active compounds read high
Summary of the method: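 Compounds are added to wt1 yeast cultures. Growth is then measured. Inhibition is expressed relative to vehicle-treated controls.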

[3] = NCI Yeast Anticancer Drug Screen. Data for the rad50EPP+ strain (AID 151);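 also: 0% = growth of vehicle-treated control cultures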; settings: S. cerevisiae rad50 mutant strain, active compounds read high
Summary of the method: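 Measured: growth inhibition of rad50EPP+ yeast. Reference: vehicle-treated controls. Screen uses strains with defined genetic alterations in DNA damage repair or cell cycle control.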

[4] = NCI Yeast Anticancer Drug Screen. Data for the mgt1 strain (AID 153); settings: S. cerevisiae mgt1 mutant growth inhibition, active compounds read high
Summary of the method: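 Compounds were applied to mgt1 mutant yeast, and growth was then compared against vehicle-treated control cultures to give percent inhibition.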

[5] = NCI Yeast Anticancer Drug Screen. Data for the rad50 strain (AID 155);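 also: 0% = growth of vehicle-only cultures of the same strain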; settings: S. cerevisiae rad50 strain growth inhibition, active compounds read high
Summary of the method: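 Inhibition values express reduced yeast growth in compound-treated cultures relative to vehicle-treated controls.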

[6] = NCI Yeast Anticancer Drug Screen. Data for the mec2-1 strain (AID 157); settings: S. cerevisiae mec2-1 strain, active compounds read high
Summary of the method: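 Compounds were applied to mec2-1 yeast cells. Their growth was then compared with that of vehicle-treated cultures to give growth inhibition.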

[7] = NCI Yeast Anticancer Drug Screen. Data for the rad14 strain (AID 159);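 also: 0% = growth of vehicle-treated control cultures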; settings: S. cerevisiae rad14 strain growth inhibition, active compounds read high
Summary of the method: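 A mutant yeast strain defective in DNA damage repair is treated with compound; inhibition of its growth is scored against untreated, vehicle-exposed cultures.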

[8] = NCI Yeast Anticancer Drug Screen. Data for the sgs1 mgt1 strain (AID 161);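 also: 0% = growth of cultures given vehicle only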; settings: S. cerevisiae sgs1 mgt1 strain, active compounds read high
Summary of the method: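 Percent growth inhibition was derived by comparing compound-exposed mutant yeast with vehicle-exposed cultures. The strain carries alterations in DNA damage repair.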

[9] = NCI Yeast Anticancer Drug Screen. Data for the CLN2oe strain (AID 163);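 also: 0% = growth of vehicle-only control cultures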; settings: S. cerevisiae CLN2oe strain, active compounds read high
Summary of the method: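 Cells of an engineered yeast line with disturbed cell-cycle regulation are treated with compound. Inhibition of growth is then calculated relative to the vehicle-treated reference.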

[10] = NCI Yeast Anticancer Drug Screen. Data for the cln2 rad14 strain (AID 165);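 also: 0% = growth equal to vehicle treated cultures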; settings: S. cerevisiae cln2 rad14 strain, active compounds read high
Summary of the method: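 Strain: cln2 rad14 yeast, altered in cell cycle control and DNA damage repair. Read-out: growth inhibition vs vehicle.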

[11] = NCI Yeast Anticancer Drug Screen. Data for the bub3 strain (AID 167); settings: S. cerevisiae bub3 mutant strain, active compounds read high
Summary of the method: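 Steps: expose the mutant yeast strain to compound; grow alongside vehicle-treated cultures; measure growth; express inhibition against the vehicle cultures.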

[12] = NCI Yeast Anticancer Drug Screen. Data for the wt2 strain (AID 169);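 also: 0% = growth of vehicle-treated yeast cultures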; settings: S. cerevisiae wt2 strain growth inhibition, active compounds read high
Summary of the method: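 Growth of compound-treated yeast is measured and expressed as inhibition relative to vehicle-only controls.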

[13] = NCI Yeast Anticancer Drug Screen. Data for the mlh1 strain (AID 171);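 also: 0% = growth of vehicle-treated control cultures of the same strain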; settings: S. cerevisiae mlh1 strain growth inhibition, active compounds read high
Summary of the method: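 Test agents were incubated with yeast bearing a defined DNA damage repair or cell cycle control alteration; values are growth inhibition normalised to vehicle-treated cultures.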

[14] = NCI Yeast Anticancer Drug Screen. Data for the sgs1 strain (AID 173);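 also: 0% = growth of vehicle-only control cultures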; settings: S. cerevisiae sgs1 mutant, active compounds read high
Summary of the method: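 Strain with an altered DNA repair or cell cycle pathway exposed to compound. Growth then measured. Value = inhibition versus vehicle control.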

[15] = NCI Yeast Anticancer Drug Screen. Data for the mlh1 rad18 strain (AID 175); settings: S. cerevisiae mlh1 rad18 strain growth inhibition, active compounds read high
Summary of the method: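 A repair-deficient yeast strain is exposed to test compound, and growth is scored relative to vehicle-treated controls.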

[16] = NCI Yeast Anticancer Drug Screen. Data for the rad18 strain (AID 177); settings: S. cerevisiae rad18 mutant growth inhibition, active compounds read high
Summary of the method: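 DNA-repair-defective yeast; compound treatment; growth inhibition scored against vehicle.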

[17] = at 5.0 µM (retest, dose inferred, filed as 0.5)
[18] = at 50.0 µM (retest, dose inferred, filed as 5.0)

Measured: growth inhibition

COC1=C(N)C(=O)c2nc(-c3nc(C(=O)O)c(C)c(-c4ccc(OC)c(OC)c4O)c3N)ccc2C1=O
inactive: [8]; [17] 16% and 59% | [10]; [17] 13% and 49% | [11]; [17] 14% and 30%
active: [1]; at 1.2 µM 97% | [1]; at 3.7 µM 97% | [1]; at 11.0 µM 98% | [1]; at 33.0 µM 98% | [1]; at 100.0 µM 97% | [2]; at 1.2 µM 98% | [2]; at 3.7 µM 99% | [2]; at 11.0 µM 99% | [2]; at 33.0 µM 99% | [2]; at 100.0 µM 98% | [3]; at 1.2 µM 91% | [3]; at 3.7 µM 93% | [3]; at 11.0 µM 94% | [3]; at 33.0 µM 96% | [3]; at 100.0 µM 96% | [4]; at 1.2 µM 97% | [4]; at 3.7 µM 98% | [4]; at 11.0 µM 98% | [4]; at 33.0 µM 98% | [4]; at 100.0 µM 98% | [5]; at 1.2 µM 96% | [5]; at 3.7 µM 97% | [5]; [17] 96% and 98% | [5]; at 11.0 µM 97% | [5]; at 33.0 µM 98% | [5]; [18] 97% and 98% | [5]; at 50.0 µM 93.5% and 92.5% | [5]; at 100.0 µM 97% | [6]; at 1.2 µM 96% | [6]; at 3.7 µM 98% | [6]; [17] 97% and 99% | [6]; at 11.0 µM 99% | [6]; at 33.0 µM 99% | [6]; [18] 98% and 99% | [6]; at 50.0 µM 94% | [6]; at 100.0 µM 98% | [7]; at 1.2 µM 98% | [7]; at 3.7 µM 98% | [7]; at 11.0 µM 98% | [7]; at 33.0 µM 98% | [7]; at 100.0 µM 98% | [8]; [18] 98% and 96% | [8]; at 50.0 µM 94.2% and 93.8% | [9]; at 1.2 µM 89% | [9]; at 3.7 µM 93% | [9]; at 11.0 µM 96% | [9]; at 33.0 µM 97% | [9]; at 100.0 µM 96% | [10]; [18] 98% and 92% | [10]; at 50.0 µM 93% and 92.2% | [11]; at 1.2 µM 95% | [11]; at 3.7 µM 97% | [11]; at 11.0 µM 98% | [11]; at 33.0 µM 97% | [11]; [18] 98% and 93% | [11]; at 50.0 µM 94% and 92.8% | [11]; at 100.0 µM 98% | [12]; at 1.2 µM 91% | [12]; at 3.7 µM 97% | [12]; at 11.0 µM 97% | [12]; at 33.0 µM 98% | [12]; at 100.0 µM 97% | [13]; at 1.2 µM 95% | [13]; at 3.7 µM 98% | [13]; at 11.0 µM 98% | [13]; at 33.0 µM 98% | [13]; at 100.0 µM 97% | [14]; at 1.2 µM 95% | [14]; at 3.7 µM 97% | [14]; at 11.0 µM 98% | [14]; at 33.0 µM 98% | [14]; at 100.0 µM 97% | [15]; [17] 97% and 99% | [15]; [18] 97% and 98% | [15]; at 50.0 µM 93% and 92.5% | [16]; at 1.2 µM 96% | [16]; at 3.7 µM 98% | [16]; at 11.0 µM 98% | [16]; at 33.0 µM 97% | [16]; at 100.0 µM 97%
